Test results reported in PubChem BioAssay (NCI).
The panel holds about 83,000 compounds, 20% with a hit somewhere; the sample as a whole holds those more often.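 Activity criterion: percent growth below 10, measured after cells in 96-well plates were exposed to a single compound concentration for 48 hours.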 A number with no mark means an inactive call. Activity calls are given as the source filed them.

Assays:
Assay in all cases: NCI-60 one-dose screen, 48 h (100 = growth as untreated, 0 = no growth, -100 = all killed)
Conditions in all cases: 10 µM unless noted
RPMI-8226 leukemia = tested on: RPMI-8226 leukemia
OVCAR-8 ovarian = tested on: OVCAR-8 ovarian
OVCAR-5 ovarian = tested on: OVCAR-5 ovarian
SK-OV-3 ovarian = tested on: SK-OV-3 ovarian
IGROV1 ovarian = tested on: IGROV1 ovarian
OVCAR-3 ovarian = tested on: OVCAR-3 ovarian
HS 578T breast = tested on: HS 578T breast
NCI/ADR-RES ovarian = tested on: NCI/ADR-RES ovarian
T-47D breast = tested on: T-47D breast
OVCAR-4 ovarian = tested on: OVCAR-4 ovarian

| Structure (SMILES) | growth (RPMI-8226 leukemia) | growth (OVCAR-8 ovarian) | growth (OVCAR-5 ovarian) | growth (SK-OV-3 ovarian) | growth (IGROV1 ovarian) | growth (OVCAR-3 ovarian) | growth (HS 578T breast) | growth (NCI/ADR-RES ovarian) | growth (T-47D breast) | growth (OVCAR-4 ovarian) |
| --- | --- | --- | --- | --- | --- | --- | --- | --- | --- | --- |
| Cc1nnc(/N=C2\NC(=O)/C(=C/c3ccsc3)S2)s1 | 94% | 104% | 107% | 89.5% | 90.7% | 93.3% | 96.4% | 94.8% | 84.4% | – |
| CN1CCN(/C=C2\CC(C(=O)NCc3ccc(Cl)cc3Cl)NC2=O)CC1 (stereo unspecified) | 93.9% | 99.1% | 110% | 107% | 109% | 108% | 103% | 107% | 113% | – |
| O=C1Nc2ccc(Br)cc2/C1=N\N=C/c1cn(Cc2ccccc2)c2ccccc12 | 95.9% | 96.1% | 28.3% | 76.2% | 80.7% | 109% | 80.9% | 99.5% | 89.6% | – |
| CCCCn1c(=O)c(/C=C/C(=O)/C=C/c2ccc(O)c(OC)c2)cc2ccc(Cl)cc21 | -14.2% (active) | -4.03% (active) | 49.6% | 59.2% | 6.29% (active) | -26.2% (active) | 47.8% | 14.8% | 25.3% | – |
| N#Cc1c(-c2ccc(F)cc2)c(C#N)c2c(C#N)c(N)nn2c1N | 104% | 103% | 96.1% | 82.2% | 80.9% | 98.7% | 98% | 99.9% | 66.4% | – |
| COc1cc(NCC(=O)Nc2cc(Nc3cccc(C(F)(F)F)c3)ncn2)c(Cl)c(OC)c1Cl | 83.5% | 94.1% | 98.2% | 93.6% | 95.3% | 95.5% | 82.2% | – | 81.2% | – |
| C#Cc1cccc(Nc2ncnc3ccc(NC(=O)c4ccccc4)cc23)c1 | 64.6% | 81.1% | 83.4% | 75.3% | 33.7% | 66.2% | 102% | 69.8% | 61.4% | – |
| Cn1c2c(c3ccc(-c4ccn[nH]4)cc3c1=O)C(=O)c1ccccc1-2 | -11.6% (active) | 29.4% | 86% | 74.2% | 45.6% | 60.3% | 85.8% | 53.2% | 32.2% | – |
| COc1ccc2oc(=O)cc(-c3nc4ccc(N)cc4[nH]3)c2c1 | – | 89.9% | 92.6% | 77.5% | 76.7% | 86.2% | 81.5% | – | 51.8% | 95.8% |
| CS(=O)(=O)O[C@@H]1C(=O)N(c2cc3c4ccccc4ccc3c3ccccc23)[C@H]1c1ccc(F)cn1 | – | 27.4% | 58.3% | 41.7% | 51.7% | -12.7% (active) | 7.01% (active) | 20.2% | 32.5% | 66.5% |
| O=C(O)c1ccc(-n2cc(/C=N/Nc3ccc(Cl)cc3Cl)c(-c3ccccc3)n2)cc1 | – | 98.6% | 107% | 89.4% | 89% | 88.7% | 107% | 92.3% | 70.7% | 87.3% |
| C=C1C(=O)O[C@H]2[C@H]1CC/C(COC(=O)CCCCCCC(=O)OC/C1=C/CC[C@@]3(C)O[C@H]3[C@H]3OC(=O)C(=C)[C@@H]3CC1)=C\CC[C@@]1(C)O[C@@H]21 | – | -18.7% (active) | 61% | 94.6% | 11.2% | -3.87% (active) | 27.2% | – | -18.1% (active) | 42.3% |
| N#CC1(C#N)C2=C(CCCC2)NC(c2c(F)cccc2Cl)C1(C#N)C#N (stereo unspecified) | – | 86.9% | 87.7% | 79.7% | 83.3% | 20.3% | 43.4% | 76.6% | 79.7% | 66.9% |
| CC(C)CSc1nc(Nc2ccccc2)c(C#N)c(-c2ccc(F)cc2)n1 | – | 29.4% | 40.8% | 46.8% | 1.71% (active) | -33.2% (active) | 14.6% | 41.1% | 29.1% | -81.3% (active) |
| c1ccc2c3c([nH]c2c1)C(c1ccc(C2NCCc4c2[nH]c2ccccc42)cc1)NCC3 (stereo unspecified) | – | -41.4% (active) | 77% | 49.1% | 25.8% | -65.3% (active) | -16.8% (active) | 63.1% | -59% (active) | 23.5% |
| CCOC(=O)c1c(C)nc2c(c1N)/C(=C/c1ccc[nH]1)C(=O)N2Cc1ccc(C(F)(F)F)cc1 | – | 28.5% | 74.5% | 21.9% | 54.7% | 47.7% | 38% | 49.7% | 24.8% | 12.6% |
| COc1ccc(N(C)c2nc(Cl)nc3ccn(C)c23)cc1 | – | 0.816% (active) | 30.6% | 7.76% (active) | 26.1% | -12.3% (active) | 36.8% | 3.41% (active) | 74.9% | 36.6% |
| O=C(Nc1nc(-c2ccccc2Cl)cs1)c1cc(-c2ccc(Br)cc2)nc2ccccc12 | – | 43.1% | 70.6% | 31.8% | 61.4% | – | 79.6% | 57.2% | 9.58% (active) | – |
| CC(=O)c1cc2c(N)c(C(=O)Nc3ccccn3)sc2nc1C | – | 103% | 89.4% | 48.3% | 92.8% | 92.2% | 74.2% | 94.7% | 94.5% | 99.4% |
| Oc1ccccc1-c1nc2c3ccccc3c3ccccc3c2o1 | – | 89% | 114% | 90.4% | 74.1% | 97.2% | 89.5% | 94.5% | 78.9% | 76.4% |
| COc1ccc(-c2nnc(N3CCN(C(=O)CN4CCN(c5ccc(OC)cc5)CC4)CC3)nc2-c2ccc(OC)cc2)cc1 | – | -54.9% (active) | 111% | 101% | -60.8% (active) | -96.1% (active) | 21% | -40.6% (active) | -64.5% (active) | -48.3% (active) |
| S=c1ssnc1-c1cc2ccccc2o1 | – | 86% | 105% | 85.7% | -54% (active) | 80.4% | 61.9% | 78% | 64.5% | 83.2% |
| COc1ccc(C(=O)c2cc(OC)c(C)c(OC)c2)cc1OC(=O)CCl | – | 25.4% | 74.8% | 19.4% | 30.7% | – | 40.5% | 10.5% | 43.8% | 60.1% |
